Where “and” joins values, the source holds several entries; their conditions need not be identical. Equal values may be shown once. About 1,400 (0.42%) of roughly 330,000 compounds were called active. This is one part of a sample in which actives are shown more often than they occur. Values without a mark were called inactive.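 How the source made its calls: active means at least 40% inhibition at 20 µM here, with at most 30% in a related deaminase screen; inactive means the rest.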

For this test, the target named is DNA dC->dU-editing enzyme APOBEC-3A (Homo sapiens) (UniProt P31941). Briefly: blockers of A3A cytidine deamination on DNA – biochemical, FAM/TAMRA oligo cleavage fluorescence, selectivity assay for APOBEC3G inhibitor project, primary screen (AID 493011).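 Further: plate controls were A3A with DMSO for no effect and wells lacking A3A enzyme for full effect.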 The following applies: recombinant A3A, FAM/TAMRA ssDNA deamination fluorescence; at 20 µM; active compounds read high.
DNA dC->dU-editing enzyme APOBEC-3A (Homo sapiens), sequence (P31941 whole entry, looked up): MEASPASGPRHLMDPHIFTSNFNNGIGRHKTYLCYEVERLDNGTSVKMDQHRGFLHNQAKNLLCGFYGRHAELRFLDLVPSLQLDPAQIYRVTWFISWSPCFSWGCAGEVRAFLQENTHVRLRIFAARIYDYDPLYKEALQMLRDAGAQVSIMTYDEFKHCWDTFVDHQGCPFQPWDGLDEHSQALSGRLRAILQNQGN
One may read the inhibition as the relative decrease from the control value, in per cent. For the compound `Fc1cc(Br)ccc1NC(=S)Nc1cccnc1`, the inhibition is -0.709%.

In the case of `O=C(COC(=O)c1cnc(Cl)c(Cl)c1)NCc1ccco1`, the inhibition was 50.6% (active).

Regarding `CCOC(=O)c1ccc(NC(=O)Cn2cnc3cc(C)c(C)cc32)cc1`, the inhibition is 3.16%.

Take `O=C(COC(=O)c1ncc(Cl)c(Cl)c1Cl)NNC(=O)c1ccccc1`: the inhibition is 2.14%.

On to `CCOc1ccc(C(=O)NCC(=O)N2CCCCCCC2)cc1OCC`, for which the inhibition is -0.114%.

For the compound `CCNC(=O)COC(=O)CCNC(=O)c1cccc(C)c1`, the inhibition is 82.3% (active).

Consider `O=C(c1ccc(S(=O)(=O)NCc2ccco2)cc1)N1CCN(c2ccccc2)CC1`, for which the inhibition is -1.4%.

For the compound `CCCc1ccc(OCc2ccc(C(=O)N/N=C/c3cccc([N+](=O)[O-])c3)o2)c(OC)c1`, the inhibition is 2.99%.

In the case of `N#Cc1c(NC(=O)c2ccc(N3CCOCC3)c([N+](=O)[O-])c2)sc2c1CCCC2`, the inhibition was 2.01%.

Turning to `CC[n+]1c(C)n(-c2ccccc2)c2ccc(NC(C)=O)cc21`, the inhibition was 60% (active).

On to `CC(C)CNC(=O)CC(c1ccccc1)c1c(O)ccc2ccccc12` (stereo not drawn), for which the inhibition was -1.51%.

As to `COc1ccc(NC(=O)CN(C)C(=O)/C=C/c2cn(Cc3ccccc3)nc2-c2cccnc2)cc1`, the inhibition is 43.8% (active).

On to `CCCCn1c(N)c(N(CC(C)C)C(=O)C2CSC3(C)CCC(=O)N23)c(=O)[nH]c1=O` (stereo not drawn), for which the inhibition was 7.64%.

Take `CC1C(c2ccccc2)=[N+]([O-])C2(CCCC2)N1O` (stereo not drawn): the inhibition was 3.6%.

As for `CCOC(=O)c1ccccc1NC(=O)CSc1nc2ccccc2c(=O)[nH]1`, the inhibition was 1.48%.

`C/C=C(/C)C(=O)OC1Cc2c(ccc3ccc(=O)oc23)OC1(C)C` (stereo not drawn): the inhibition is -4.35%.

Regarding `O=C1c2cccc3cccc(c23)C(=O)N1CCCCCc1n[nH]c(=S)o1`, the inhibition was -1.78%.

As to `O=c1c2ccccc2c(-c2ccccc2)nn1-c1ccccn1`, the inhibition was 0.978%.

On to `COc1ccc(Cc2cc(-c3ccc(F)cc3)n[nH]c2=O)cc1`, for which the inhibition is -4.85%.

As for `O=C(COC(=O)C1CCN(S(=O)(=O)c2ccc3c(c2)OCCO3)CC1)Nc1ccccc1OC(F)F`, the inhibition is 3.88%.

For `O=C(c1n[nH]c2c1CCC2)N1CCCC(Nc2cccc(F)c2)C1` (stereo not drawn), the inhibition was -3.42%.

In the case of `CC1(C)Oc2ccc3ccc(=O)oc3c2/C(=N/O)C1=O`, the inhibition is -5.21%.

Take `COc1ccccc1N(C)S(=O)(=O)c1ccc(Cl)c(C(=O)N2CCC(C(N)=O)CC2)c1`: the inhibition is 1.46%.

With `CCS(=O)(=O)c1ccc(-c2cccc(NC(=O)c3ccc(Br)o3)c2)nn1`, the inhibition was 95.4% (active).

In the case of `COc1ccccc1CNC(=O)C1CCN(S(C)(=O)=O)CC1`, the inhibition is 3.64%.

`CC(C)Cn1c(N2CCN(C(=O)/C=C/c3ccccc3)CC2)nc2ccccc21`: the inhibition is -1.07%.

Regarding `CCN(C(=O)COc1ccc(C(=O)c2ccccc2)cc1)c1ccccc1`, the inhibition was -0.203%.

Consider `COc1ccccc1CNC(=O)c1ccc(CS(=O)(=O)c2ccccc2)o1`, for which the inhibition is 3.87%.

Turning to `CO/N=C(\C(=O)N[C@@H]1C(=O)N2C(C(=O)O)=C(COC(C)=O)CS[C@H]12)c1csc(N)n1` (stereo in doubt), the inhibition was 2.73% and 21.9% and -0.539%.

Regarding `CC1CN(C2CCN(C(=O)COc3ccccc3)CC2)CC(C)O1` (stereo not drawn), the inhibition is -6.23%.

For the compound `CCCn1nnnc1NCc1ccc(OC)cc1`, the inhibition was -5.24%.

For the compound `COc1cc(C(=O)NCC2(c3ccccc3)CCCC2)ccc1OC(C)C`, the inhibition is 5.08%.

Take `CCN1C(=NCc2ccc(OC)cc2)N[C@@H](CCc2ccccc2)[C@H](C(=O)NCc2ccc(OC)cc2)[C@H]1C`: the inhibition is 49.6% (active).

On to `CNc1ccc([N+](=O)[O-])cc1C(=O)O`, for which the inhibition is 43.2% (active).

In the case of `Cc1cccc(CCNS(=O)(=O)c2ccc(S(=O)(=O)NC3CCCC3)cc2)c1`, the inhibition was -4.37%.

For `O=C(Nc1ccc(Cl)cc1)Nc1ccc(Oc2cccnc2)nc1`, the inhibition is -3.23%.

For the compound `COc1cc(NC(=S)N2CCCC(C)C2)c(OC)cc1Cl` (stereo not drawn), the inhibition is -2.12%.

Take `O=C(N/N=C\c1cc(Br)c(Br)o1)C1COc2ccccc2O1` (stereo not drawn): the inhibition is 13.8%.

Regarding `CCC(C)c1ccc(NC(=S)N2CCCC2)cc1` (stereo not drawn), the inhibition was -3.82%.

`COc1ccc(-c2cc(C(=O)N/N=C/c3cccnc3)c3ccccc3n2)c(OC)c1`: the inhibition was 1.62%.

For the compound `CC1(C)Oc2ccc3ccc(=O)oc3c2/C(=C/NCCO)C1=O`, the inhibition is 55.6% (active).

As to `COc1ccccc1CCNC(=O)C1CCN(C(=O)/C=C/c2ccccc2)CC1`, the inhibition was 40.4% (active).

Regarding `CCc1c(C)nc2ncnn2c1N1CCC(C(=O)NCc2ccc3c(c2)OCO3)CC1`, the inhibition is 2.23%.

Turning to `CCN(CC)c1ccc([N+](=O)[O-])cc1C(=O)O`, the inhibition was 3.17%.

With `CCCCNC(=O)CSc1nc2ccc(NC(=O)CSc3nnc(N)s3)cc2s1`, the inhibition was 75.7% (active).

`O=C(COc1ccccc1)Nc1ccc(N2CCN(C(=O)c3cccs3)CC2)cc1`: the inhibition is 3.22%.

On to `Cc1cn(C2OC[C@@H](O)[C@@H]2CO)c(=O)[nH]c1=O` (stereo partly drawn), for which the inhibition was -1.23%.

As for `CSc1nnc(SCc2nc3sc(C(=O)O)c(C)c3c(=O)[nH]2)s1`, the inhibition is 65.8% (active).

`CC(C)Oc1ccc(C(CC(=O)N2CCOCC2)C(C)C)cc1` (stereo not drawn): the inhibition was 2.91%.

`CSc1nnc(-c2ccncc2)n1CCCN1CCCC1=O`: the inhibition is 63% (active).

Turning to `Cc1ccccc1NC(=O)CN1C(=O)N/C(=C\c2cccn2-c2cccc(C(=O)O)c2)C1=O`, the inhibition was 93.1%.

As for `CCOc1cc(C)c(S(=O)(=O)NCc2ccccn2)cc1C`, the inhibition is -6.13%.

With `O=C(NC1(C(F)(F)F)NC(=O)N(Cc2cccnc2)C1=O)c1ccccc1Cl` (stereo not drawn), the inhibition was 0.863%.

As to `Cc1ccc(CSc2nsc(C)c2C#N)cc1`, the inhibition was -2.03%.

As for `C[N+]1(CCNC(=O)/C=N/O)CCCCC1`, the inhibition is 54.1% (active).

Consider `C/C(=C\c1ccco1)CN1CCC(N2CCC(C(=O)N3CCOCC3)CC2)CC1`, for which the inhibition was -1.12%.

Take `Cc1ccc(CNC(=O)c2ccc(CS(=O)Cc3cccc(Cl)c3)o2)cc1` (stereo not drawn): the inhibition is -4.67%.

Take `Cc1c(C)c2ccc(OCC(=O)N3CCN(c4cccc(Cl)c4)CC3)cc2oc1=O`: the inhibition was 2.08%.

The record behind these values is PubChem BioAssay AID493011 (Sanford-Burnham Center for Chemical Genomics, 2011).
